# Rows were chosen to be rich in hits. Some 9.4% of all compounds tested hit in one or more screens of this group.
# Pf growth 96h: P. falciparum growth inhibition at 96 hour, primary screen for plastid delayed-death inhibitors | Potency, µM (doses to about 28.7 µM), without a hit: at the top dose activity change, negative = inhibition, actives largely listed as inhibitors | P. falciparum luciferase reporter growth, 96 h | hit rate 6.9% among 320,000 | AID 504834; further: potency means the concentration at half of the fitted maximal effect; on the % scale 0 is the no-effect control and ±100 the full control effect
#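 Plates of compound plus infected erythrocytes (2% hematocrit, 0.05% parasitemia final) incubate 96 hours, 37 C, 5% CO2. Detection reagent added; reduced luminescence from the parasites' luciferase reporter flags inhibition.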
# AMA1-RON2 inh: disrupts binding of P. falciparum AMA1 to RON2. Potency, µM (titrated, usually from 58.2 µM), without a hit: top-dose activity change, negative = inhibition, actives largely listed as inhibitors. hit rate 0.2% among 360,000. AID 720542. AlphaScreen AMA1-biotinylated RON2 peptide binding;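 further: potency means the concentration at half of the fitted maximal effect; 0% = vehicle wells and -100% = peptide control; nearly all actives have a fitted effect of over 45% in size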
#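 AMA1 (3D7) with his tag at 25 nM final met compounds first, then biotinylated RON2 peptide at 25 nM; detection used donor plus acceptor beads, 10 µg/mL apiece, read by AlphaScreen after 30 min at room temperature.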
# SARS PLpro yeast-1: SARS-CoV PLP inhibition in yeast | S. cerevisiae expressing SARS-CoV PLpro, growth rescue | Potency, µM (highest dose often 32.9 µM), for inactives: at the top dose activity, positive = growth rescue, usual class: activators | hit rate 0.19% among 330,000; calls by dose curve; further: potency means the concentration at half of the fitted maximal effect; 0% is about no effect; nearly all actives have a fitted effect of over 55% in size
# Pf growth 48h: P. falciparum growth inhibition at 48 hours (one generation); AID 504832; hit rate 5.9% among 310,000; P. falciparum luciferase growth in erythrocytes, 48 h; Potency, µM (highest dose often 28.7 µM), inactives show at the top dose activity change, negative = inhibition, most hits filed as inhibitors; further: potency means the concentration at half of the fitted maximal effect; on the % scale 0 is the no-effect control and ±100 the full control effect
#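 Firefly luciferase activity from engineered P. falciparum reports growth; inhibitors lower the luminescent signal. Cultures contained 2% hematocrit erythrocytes at 0.1% final parasitemia.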
# SARS PLpro yeast-2: Validates SARS-CoV PLpro inhibitor hits in yeast | yeast expressing SARS-CoV PLpro, growth phenotype rescue | shares compounds with SARS PLpro yeast-1 | calls only | AID 652038 | hit rate 19% among 1,000; call rule not given here
# CLK4 ADP-Glo: confirmation of inhibitors of human CDC-like kinase 4 | shares compounds with Pf growth 48h | recombinant Clk4, RS peptide, ADP-Glo luminescence | Potency, µM (series often up to 80 µM), for the others: at the highest dose activity, negative = inhibition, actives largely listed as inhibitors | hit rate 80% among 65 | AID 1969
# Target sequence (Q9HAZ1 whole entry, looked up): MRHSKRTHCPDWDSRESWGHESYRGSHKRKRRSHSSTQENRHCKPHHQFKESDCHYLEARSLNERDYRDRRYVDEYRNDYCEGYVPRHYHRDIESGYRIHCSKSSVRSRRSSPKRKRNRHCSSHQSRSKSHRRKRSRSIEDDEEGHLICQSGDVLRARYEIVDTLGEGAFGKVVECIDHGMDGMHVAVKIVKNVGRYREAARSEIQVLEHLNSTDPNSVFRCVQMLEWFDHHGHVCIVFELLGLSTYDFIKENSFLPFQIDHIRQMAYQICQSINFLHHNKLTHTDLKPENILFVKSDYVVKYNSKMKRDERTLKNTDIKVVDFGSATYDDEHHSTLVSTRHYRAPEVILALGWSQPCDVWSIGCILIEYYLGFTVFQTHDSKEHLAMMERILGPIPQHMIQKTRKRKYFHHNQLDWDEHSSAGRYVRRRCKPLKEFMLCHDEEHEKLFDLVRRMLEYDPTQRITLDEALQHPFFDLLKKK
# CLK4 ADP FP: CLK4 (human) inhibition, Transcreener FP confirmation; shares compounds with Pf growth 48h; Potency, µM (highest dose often 80 µM), for inactives: at the highest dose activity, negative = inhibition, hits mostly inhibitors; hit rate 70% among 65; recombinant Clk4, ADP Transcreener FP, RS peptide
# * = called active by the depositor; i = inactive; ? = inconclusive; / = not tested or not shown; + = active, no number; ! = a repeat was not active; [ ] = another dose, or the depositor's remark. Unless noted, the call rests on the fitted dose curve; in most records, active means well fitted curve in the direction sought with a large enough effect; inconclusive means small, poorly fitted or top-dose-only effect, or another doubt; inactive means no such curve, though single readings can be large; an effect the other way counts as inactive or inconclusive.
SMILES,Pf growth 96h,AMA1-RON2 inh,SARS PLpro yeast-1,Pf growth 48h,SARS PLpro yeast-2,others
c1cncc(-c2ccc3ncnc(NCc4ccc5c(c4)OCO5)c3c2)c1,?,/,4%,?,i,CLK4 ADP-Glo=7.1µM*;CLK4 ADP FP=11µM*
CCOC(=O)N1CCN(CC(O)COCc2ccccc2)CC1 (stereo unspecified),51%,3%,?,45%,i,
Cn1ccc2cc(-c3ccc4ncnc(NCc5cccc(F)c5)c4c3)ccc21,3.7µM*,/,-1%,8.3µM*,/,CLK4 ADP-Glo=?;CLK4 ADP FP=?
O=C(Cc1ccccc1[N+](=O)[O-])NCc1ccc(Cl)cc1Cl,-2%,15%,?,122%,i,
CC(=O)N(C)Cc1ccc(C(=O)CCl)cc1,-34%,-9%,7.9µM*,11%,+,
CC1(C(=O)NS(=O)(=O)c2cccc(F)c2)CCN1C(=O)Cc1ccccc1Cl (stereo unspecified),/,1%,/,/,/,
CCOC(=O)c1ccc(-c2ccc(C3Nc4ccccc4C(=O)N3O)o2)cc1 (stereo unspecified),-89%,36%,5µM*,?,?,
O=C(Nc1cccc(F)c1)c1cc(S(=O)(=O)N2CCOCC2)ccc1N1CCCC1,?,0%,-7%,?,/,
Cc1ccccc1NCc1ccc(O)c2ncccc12,-13%,-28%,?,?,+,
COc1cc(C2N(C)C(=O)c3ccccc3N2C)ccc1O (stereo unspecified),2%,0%,-3%,?,/,
COc1ccc(S(=O)(=O)NCCN2CCOCC2)c2ccccc12,16%,-5%,20µM*,22%,i,
COc1ccc(-c2cc(N3C(=O)Nc4ccccc4N3O)n[nH]2)cc1,?,10%,11µM*,43%,i,
CN1CCC(=C(c2ccc(Cl)cc2)c2ccccn2)CC1,12%,19%,0%,?,/,
CCCCC(NC(=O)Cc1c(C)c2cc3c4c(oc3cc2oc1=O)CCCC4)C(=O)O (stereo unspecified),44%,-2%,1%,31%,/,
Cc1ccc2nc(Nc3nc(CSc4nnnn4-c4ccccc4)cc(=O)[nH]3)nc(C)c2c1,50%,2%,?,/,i,
CCCc1nc2cc(C)c(Br)c(C)n2c1CC1CCCCC1,/,-3%,/,/,/,
Cc1ccc(S(=O)(=O)N/N=C/c2cccc3nccnc23)cc1,-7%,1%,-1%,-2%,/,
COc1ccc(/C=C2\CN(Cc3ccccc3)C/C(=C\c3ccc(OC)cc3)C2=O)cc1,?,5%,20µM*,-21%,i,
COc1cccc(N=Cc2c(O)n(Cc3ccco3)c(=O)[nH]c2=O)c1,-13%,-5%,-2%,-27%,/,
CNCCCN1c2ccccc2CCc2ccccc21,?,-5%,18µM*,?,i,
CCOC(=O)c1[nH]cnc1C(=O)N1CCN(C(=O)OC(C)(C)C)CC1,25%,6%,?,12%,?,
CC1CCCCC1NC(=O)C(Cc1ccccc1)NS(=O)(=O)c1cccs1 (stereo unspecified),?,-9%,?,/,i,
Cc1ccc2cc(CCNC(=O)C(C)C)c(=O)[nH]c2c1,9%,-3%,1%,20%,/,
CCOc1ccccc1-c1c2cc(O)c(=O)cc-2oc2cc(O)c(O)cc12,26%,?,11µM*,13µM*,+,
COc1cccc(-c2ccc3ncnc(NCc4cccs4)c3c2)c1,4.1µM*,/,7.1µM*!,9.3µM*,i,CLK4 ADP-Glo=1µM*;CLK4 ADP FP=1.1µM*
SMILES,Pf growth 96h,AMA1-RON2 inh,SARS PLpro yeast-1,Pf growth 48h,SARS PLpro yeast-2,others
C/C(=N\NC(=O)c1ccccc1)c1c(C)[nH]n(-c2ccccc2)c1=O,-11%,94%,6.3µM*,-2%,i,
C=CCOc1c(OC)cc(/C=N/Nc2cccc(C(=O)O)c2)c(Br)c1Br,43%,-5%,-29%,50%,/,
CCN1CCCC1CN(Cc1cc2ccc(C)cc2[nH]c1=O)C(=S)Nc1ccccc1OC (stereo unspecified),45%,-4%,-7%,2%,/,
CCCCn1c(Nc2ccccc2)nc2ccccc21,?,41%,-5%,/,/,
CN(C(=O)COC(=O)Cc1ccc(Cl)cc1)C1CCCCC1,/,-16%,?,/,i,
O=C1C(C=NCCCn2ccnc2)=C(O)c2ccccc21,/,-17%,/,/,/,
CCOc1ccccc1N1CCN(c2nc3ccccc3nc2C(C#N)C(=O)OC(C)C)CC1 (stereo unspecified),?,-19%,-1%,-11%,/,
Cc1cc2ccccc2n1CCNC(=O)c1ccccc1,11%,-6%,1%,29%,/,
Cc1cccc(OCCNc2cc(N3CCN(CCO)CC3)ccc2[N+](=O)[O-])c1,136%,?,13µM*,?,i,
Cc1ccsc1CN1CCN(c2ccccn2)CC1,?,?,-9%,-7%,/,
COCc1cc(C2C(C(=O)c3ccco3)=C(O)C(=O)N2CCOCCO)ccc1O (stereo unspecified),85%,-3%,2.8µM*,6%,i,
O=C(NCc1ccco1)/C(=C\c1ccco1)NC(=O)c1ccccc1Cl,-26%,3%,1%,?,/,
Cc1cccc(C)c1NC(=O)CSc1nnc(NC(=O)c2ccccc2C(=O)O)s1,?,11%,0%,0%,/,
Cc1ccc(/C=C/C(=O)c2ccccc(=O)c2O)cc1C,9.3µM*,62%,?,8.3µM*,?,
Cn1ccc2cc(-c3ccc4ncnc(NCc5cccs5)c4c3)ccc21,5.2µM*,/,-11%,2.9µM*,/,CLK4 ADP-Glo=14µM*;CLK4 ADP FP=?
CCn1nc(-c2cccs2)nc2c(=O)n(C)c(=O)nc1-2,/,0%,-30%,-10%,/,
CCOc1ccc(NC(=O)CCCOc2cc(=O)n(C)c3ccccc23)cc1,-19%,-3%,?,-25%,+,
Cc1cccc(C)c1NC(=O)C1(N(Cc2ccco2)C(=O)c2ccccn2)CCCC1,-17%,24%,-3%,-14%,/,
Cc1cnc(C(=O)Nc2ccc(C)c(S(=O)(=O)N3CCCCCC3)c2)cn1,0%,10%,-1%,?,/,
CN(C)c1cccc(C(=O)N/N=C/c2ccsc2)c1,59%,0%,20µM*,122%,i,
CCOc1ccc(C(=O)Nc2nnc(NC(=S)Nc3ccccc3)s2)cc1,?,40%,0%,?,/,
COc1ccc(S(=O)(=O)N2CCOCC2)cc1NC(=O)c1c(C)noc1C,/,-7%,/,/,/,
O=C(NCCCO)c1cc2c(cn1)[nH]c1ccccc12,69%,29%,-1%,63%,/,

# Source: PubChem BioAssay (National Center for Advancing Translational Sciences (NCATS))
